{"source": "the supplement of paper PMC4962491", "note": "± gives the standard deviation of the averaged measurements. Whole data set: some 1,600 compounds, median “mitochondrial oxygen consumption rate normalised to cell number, Z score over the library” near 0.065, cut for the lowest 2% near -2.2. The entries come from a sample that favours the lowest values as a whole."}
{"system": "FaDu", "test": "mitochondrial oxygen consumption rate normalised to cell number, Z score over the library; higher = higher oxygen consumption (negative = OCR reduction)", "settings": "treatment time 24 h; assay medium: 5 mM galactose, 5 mM pyruvate, 4 mM glutamine; 10 µM", "procedure": "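Primary screen: FaDu cells were incubated 24 h with Pharmakon 1600 / TDI oncology set compounds at 2 or 10 uM. Mitochondrial-specific OCR (basal minus 2 uM antimycin A) was measured on a Seahorse XF96 in assay medium with 5 mM galactose, 5 mM pyruvate and 4 mM glutamine, then corrected for Hoechst cell number and expressed as a Z score […]. Compounds that cut cell number by >66% were excluded. Two repeats.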"}
{"smiles": "S=C=NCc1ccccc1", "mitochondrial oxygen consumption rate normalised": "-4.7 ± 0.66"}
{"smiles": "CN1CCN(C(=O)O[C@H]2c3nccnc3C(=O)N2c2ccc(Cl)cn2)CC1", "mitochondrial oxygen consumption rate normalised": "-0.823 ± 0.029"}
{"smiles": "CN(C)C(=S)SSC(=S)N(C)C", "mitochondrial oxygen consumption rate normalised": "0.578 ± 0.018"}
{"smiles": "CC(=O)Oc1ccc(Cl)c2cccnc12", "mitochondrial oxygen consumption rate normalised": "-3.19 ± 0.57"}
{"smiles": "CCNC1(c2cccs2)CCCCC1=O", "note": "(stereo unspecified)", "mitochondrial oxygen consumption rate normalised": "-0.924 ± 0.92"}
{"smiles": "CNC(C)C(O)c1ccccc1", "note": "(stereo unspecified)", "mitochondrial oxygen consumption rate normalised": "0.176 ± 0.34"}
{"smiles": "CN(C)C(=O)Oc1cccc([N+](C)(C)C)c1", "mitochondrial oxygen consumption rate normalised": "0.321 ± 1.4"}
{"smiles": "C1CCc2nnnn2CC1", "mitochondrial oxygen consumption rate normalised": "-0.625 ± 0.34"}
{"smiles": "O=c1[nH]c(=O)n(Cl)c(=O)n1Cl", "mitochondrial oxygen consumption rate normalised": "0.623 ± 1.2"}
{"smiles": "O=c1[nH]c2ccccc2n1C1CCN(CCCC(c2ccc(F)cc2)c2ccc(F)cc2)CC1", "mitochondrial oxygen consumption rate normalised": "-2.35 ± 0.37"}
{"smiles": "O=c1[nH]c2ccccc2n1CCCN1CCC(n2c(=O)[nH]c3cc(Cl)ccc32)CC1", "mitochondrial oxygen consumption rate normalised": "-0.0948 ± 0.24"}
{"smiles": "Nc1ccc([As](=O)(O)O)cc1", "mitochondrial oxygen consumption rate normalised": "0.928 ± 0.83"}
{"smiles": "N.N.[Cl][Pt][Cl]", "note": "[Cisplatin]", "mitochondrial oxygen consumption rate normalised": "-0.167 ± 0.0067"}
{"smiles": "N.N.[Cl][Pt][Cl]", "mitochondrial oxygen consumption rate normalised": "0.355 ± 0.5"}
{"smiles": "COc1cc([C@@H]2c3cc4c(cc3[C@H](O)[C@H]3COC(=O)[C@H]23)OCO4)cc(OC)c1OC", "mitochondrial oxygen consumption rate normalised": "-0.645 ± 0.1"}
{"smiles": "CCC1(CC)C(=O)C=CNC1=O", "mitochondrial oxygen consumption rate normalised": "0.538 ± 1.2"}
{"smiles": "CC[C@H]1CN2CCc3cc(OC)c(OC)cc3[C@@H]2C[C@@H]1C[C@H]1NCCc2cc(OC)c(OC)cc21", "mitochondrial oxygen consumption rate normalised": "-5.13 ± 0.2"}
{"smiles": "CCOC(=O)NC(=S)Nc1ccccc1NC(=S)NC(=O)OCC", "mitochondrial oxygen consumption rate normalised": "-0.249 ± 0.0062"}
{"smiles": "NCc1cccnc1", "mitochondrial oxygen consumption rate normalised": "0.0684 ± 1.5"}
{"smiles": "CC(=O)NC1CCSC1=O", "note": "(stereo unspecified)", "mitochondrial oxygen consumption rate normalised": "0.219 ± 0.66"}
{"smiles": "COC(C)(C)CCC[C@H](C)C/C=C/C(C)=C/C(=O)OC(C)C", "mitochondrial oxygen consumption rate normalised": "0.396 ± 0.11"}
